Shown are actives, neighbours in structure and some others; about 27% of the full set was active somewhere.
CYP2C9 inhib – human CYP2C9 inhibition | 20% of 96,000 active | AID 777 | CYP2C9 Supersomes, luciferin-H conversion, luminescence | P11712 | inhibition, % at 5 µM;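 active = blocking of liver enzyme CYP2C9 beyond about 50% at 5 µM, limit read from the data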
Cav32 inh – inhibitors of human Cav3.2 T-type calcium channel; Cav3.2-expressing cells, Fluo-4 calcium fluorescence FDSS; active compounds read low; B-score at 10 µM; 4% of 100,000 active; AID 449739;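 active = single-dose well whose peak fluorescence ratio is a statistical outlier from its plate by either plate-standardised score or position-corrected B-score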
CYP2C19 activ – activators of human cytochrome P450 2C19; activation factor at 5 µM; recombinant CYP2C19, luciferin-H EGE luminescence; active compounds read high; 0 = fully inhibited enzyme, 1 = untreated enzyme; 96,000 tested, under 10 active; AID 1025;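 active = activation factor of at least 2 at 5 µM in the primary screen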;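 also: 0 = wells with 2.5 mM tranylcypromine and 1 = vehicle-only wells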
CYP2C19 inhib – blocks human cytochrome P450 2C19 | P33261 | CYP2C19 Supersomes, luciferin-H EGE luminescence, 30 min | inhibition, % at 5 µM | 21% of 96,000 active | AID 778;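 active = CYP2C19 inhibition above a set limit at 5 µM in the primary screen, cut at about 50% in these data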;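 also: plate controls were negative control wells for no effect and 2.5 mM tranylcypromine positive control for full effect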
CYP2C9 act – CYP2C9 (human) activation | recombinant CYP2C9, luciferin-H conversion, luminescence; active compounds read high; factor 1 = untreated enzyme, 0 = blocked | activation factor at 5 µM | 1.4% of 96,000 active | AID 1024;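 active = activation factor of 2 or more for CYP2C9 at a 5 µM dose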;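 also: 0 = sulfaphenazole-blocked wells and 1 = vehicle-only wells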
Numbers without * were called inactive; x = not tested or not shown.

SMILES | CYP2C9 inhib | Cav32 inh | CYP2C19 activ | CYP2C19 inhib | CYP2C9 act
CCn1cnc2c1c(=O)n(Cc1csc(-c3ccccc3)n1)c(=O)n2Cc1ccccc1 | 89* | -3.8 | 0.1 | 86* | 0.1
COc1cccc(NC(=O)CC2SC(=Nc3ccccc3)NC2=O)c1 (stereo not given) | 70* | x | 0.4 | 63* | 0.3
COc1cc2c(cc1NS(=O)(=O)N1CCCC1)oc1ccccc12 | -95 | -5.6* | 0.2 | 82* | 2*
COC(=O)C1CC(O)CN1C(=O)c1ccco1 (stereo not given) | -22 | 1.1 | 1.2 | -23 | 1.2
N#CC1=C(Nc2ccccc2)SC=C(c2ccc(Cl)c(Cl)c2)N=C1N1CCOCC1 | 22 | x | 1 | 1 | 0.8
Cc1ccc(Oc2ccc(-c3nc(N)nc(N)n3)cc2)cc1C | 3 | 1.5 | 0.9 | 7 | 1
COc1cc(/C=C/C(=O)N2CCN(CC(O)COc3ccccc3)CC2)cc(OC)c1OC (stereo not given) | -11 | 0.27 | 1 | 2 | 1.1
O=C(NCc1ccc(F)cc1)c1noc2c1CCCCC2 | 17 | -4.5 | 0.8 | 18 | 0.8
CC(OC(=O)C1CCN(S(=O)(=O)c2ccccc2)CC1)C(=O)Nc1ncc(Cl)cc1Cl (stereo not given) | 93* | 0.77 | 0.2 | 75* | 0.1
CC1=C(C(=O)OC2CCCCCCC2)C(c2cccc(O)c2)NC(=O)N1 (stereo not given) | 81* | -3.6 | 0.2 | 81* | 0.2
COc1ccc(OC)c(S(=O)(=O)N(C)CC(=O)Nc2ccc3c(c2)OCCO3)c1 | 75* | 1.4 | 0.7 | 27 | 0.2
COc1ccc(-n2c(SCC(N)=O)nc3sc4c(c3c2=O)CCN(C)C4)cc1 | 33 | 0.25 | 0.3 | 73* | 0.7
CCN(CC)S(=O)(=O)c1cccc2nsnc12 | -21 | 0.68 | 1 | 1 | 1.2
CCC(CC)C(=O)NCCc1cc2ccc(OC)cc2[nH]c1=O | 9 | x | 1 | 2 | 0.9
CCN1CCN(C(c2ccc(OC)cc2)C(O)C(=O)c2c[nH]c3ccccc23)CC1 (stereo not given) | -5 | 0.53 | 0.9 | 14 | 1
Cc1ccc(N2CCN(C(=O)c3ccccc3Br)CC2)c(C)c1 | 62* | -3.9 | 0 | 98* | 0.4
CC1(C)Cc2c(c(N3CCOCC3)nc3snc(Br)c23)CO1 | 67* | -1.3 | 0.9 | 10 | 0.3
O=C(O/N=C1/CCSc2ccccc21)c1ccc(F)cc1 | 1 | -4.7* | 1 | -2 | 1
c1ccc(COCCN2CCN(CCOCc3ccccc3)CC2)cc1 | 0 | 1 | 0.4 | 57* | 1
Cc1cc(NC(=O)CSc2nc(C(C)C)nc3sc4c(c23)CCCC4)no1 | 76* | -1.6 | 0.2 | 80* | 0.2
CC(C)CCNC(=O)COc1ccc2c3c(c(=O)oc2c1)CCC3 | 24 | 0.028 | 1.1 | -5 | 0.8
COC(=O)CCC(=O)Nc1sc2c(c1C#N)CCCC2 | 14 | -0.22 | 0.8 | 15 | 0.9
Cc1nc(N)sc1-c1nnc(SCC(=O)Nc2ccccc2C(F)(F)F)n1C | 6 | 0.11 | 1.2 | -18 | 0.9
CCOC(=O)CSc1nnc(-c2ccc(OC)cc2)n1CC | 27 | 0.21 | 0.9 | 14 | 0.7
COc1cccc(-c2nc(CS(=O)(=O)c3ccccc3)no2)c1 | 32 | x | 0.6 | 43 | 0.7
SMILES | CYP2C9 inhib | Cav32 inh | CYP2C19 activ | CYP2C19 inhib | CYP2C9 act
Cc1ccc(NS(=O)(=O)c2cc(C(=O)NCCSc3ccc(C)cc3)ccc2C)cc1 | 78* | -4.4* | 0.3 | 67* | 0.2
CCCC(=O)NCCCc1nc2ccccc2n1C(C)C | -41 | 0.59 | 0.9 | 7 | 1.4
COc1ccc(CN2CCc3ccccc3C2)c(OC)c1OC | 3 | 1.1 | 0.4 | 61* | 1
COc1cc2c(cc1OC)C(c1cccnc1)CC(=O)N2 (stereo not given) | 7 | -0.065 | 1 | -4 | 0.9
C(=N\n1cnnc1)/c1ccc2ncccc2c1 | 21 | -2.4 | 0.4 | 57* | 0.8
CCOc1ccc(Cn2c(O)cc(=O)[nH]c2=O)cc1 | x | -0.57 | x | x | x
O=C(c1cccs1)N1CCC(N2CCN(c3ccccc3)CC2)CC1 | -1 | 0.47 | 1 | 5 | 1
CCOC(=O)C(=CNc1cc(C)nn1-c1ccc(C)cc1)C(=O)OCC | 65* | -0.52 | 0.5 | 48 | 0.4
CC(C)Cn1cnc2c(c1=O)c1nc3ccccc3nc1n2Cc1ccc2c(c1)OCO2 | 50* | -0.25 | 1 | -2 | 0.5
COc1ccc(CCn2nnnc2C(C(C)C)N2CCN(c3ncccn3)CC2)cc1OC (stereo not given) | 72* | x | 0.8 | 23 | 0.3
CC(Sc1nc2ccccc2s1)C(=O)Nc1nnc(C(C)C)s1 (stereo not given) | 66* | -4.6 | 0.8 | 23 | 0.3
CC(=O)C[C@H]1c2cc(F)ccc2S(=O)(=O)N1c1ccc(N(C)C)cc1 | x | -0.31 | x | x | x
c1ccc2nc(-c3ccc(N4CCOCC4)cc3)ccc2c1 | -45 | -0.57 | 0.6 | 41 | 1.5
CCN(CC)S(=O)(=O)c1ccc(NC(=O)c2ccccn2)cc1 | 49 | 0.76 | 0.7 | 28 | 0.5
COc1ccccc1NS(=O)(=O)c1cccs1 | -117 | 0.17 | 0.2 | 81* | 2.2*
CCOc1ccccc1N1CCN(Cc2ccc(OC)c(OC)c2OC)CC1 | x | 0.065 | x | x | x
COc1cc2c(cc1OC)-c1nnc(-c3ccco3)n1C1(CCCC1)C2 | x | 0.78 | x | x | x
CCc1nnc(NC(=O)CSc2nnc(Cc3cccn3C)n2CCOC)s1 | x | 0.19 | x | x | x
Cc1cccc(C2(c3cccc(C)c3)OC(=O)c3ccccc32)c1 | 62* | -3.6 | 0.5 | 47 | 0.4
Cc1cc(C)c(C#N)c(SCC(=O)N(C)C2CCCCC2)n1 | -23 | -1.5 | 0.7 | 25 | 1.2
Cc1cc(Br)cc(C)c1OCCCCN(C)C | 5 | 0.25 | 0.8 | 20 | 1
CS(=O)(=O)N1CCN(c2ccccc2NC(=O)CSc2ccc(Cl)cc2)CC1 | 87* | -4* | 0.2 | 78* | 0.1
COc1ccc(OC)c(NC(=O)Nc2cccc(Cn3cccn3)c2)c1 | 83* | -1.3 | 0.3 | 74* | 0.2
COc1ccc(-n2ncc(N(C)n3cccc3)c(Cl)c2=O)cc1 | 30 | x | 1 | 5 | 0.7
CCOC(=O)C(C)Oc1cccc2c(=O)n(CC(=O)Nc3ccc(OCC)cc3)ccc12 (stereo not given) | 21 | -1.7 | 0.9 | 8 | 0.8
O=C(CSc1nc2ccccc2c(=O)n1CC1CCCO1)NCC1CCCO1 (stereo not given) | 13 | 0.24 | 0.9 | 10 | 0.9
COc1cccc(C(=O)N(Cc2ccc(N(C)C)cc2)C2CCS(=O)(=O)C2)c1 (stereo not given) | -6 | 0.78 | 0.8 | 23 | 1.1
Cc1cccc(/C=N\NC(=O)c2sccc2-n2cccc2)c1 | 12 | -4.1* | 0.6 | 44 | 0.9
C(=N\n1cncn1)/c1ccc(N2CCOCC2)cc1 | 39 | 0.66 | 0.4 | 63* | 0.6
S=C(NCCc1ccccc1)NC1CCCCCC1 | 31 | -0.79 | 0.7 | 34 | 0.7
